Experimental data: PubChem BioAssay (EPA / NIEHS)
Active and inactive are the calls of the source. The calls were made as follows: active = hit-call score of the fitted dose curve at least 0.9, where 1 is the maximum; inactive = score below 0.9.

Experiments:
[1] = ATG_CRE_CIS: Attagene CIS-FACTORIAL HepG2 Assay for human cAMP Responsive Element (CRE) binding protein 3 (AID 2282926); conditions: HepG2 CRE cis-reporter, Attagene multiplexed mRNA; actives raise or lower the signal
Summary of the method: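 HepG2 cells transiently transfected with a multiplexed reporter library (CRE-driven unit among them) were dosed for 24 h. Reporter mRNA was quantified by RT-PCR, fluorescent labelling, HpaI digestion and capillary electrophoresis, with bidirectional fitting against DMSO baseline.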

[2] = biological target: CCAAT/enhancer-binding protein beta (Homo sapiens) (UniProt P17676); test: ATG_C_EBP_CIS: Attagene CIS-FACTORIAL HepG2 Assay for human CCAAT/Enhancer Binding Protein (C/EBP) beta (AID 2282927); conditions: HepG2 Attagene cis-factorial transcription factor reporter; actives raise or lower the signal
Summary of the method: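 HepG2 transiently transfected with multiplexed reporter units under cis-regulatory promoters reporting endogenous C/EBPb activity. After 24 h exposure, reporter mRNA assayed by RT-PCR, fluorescent labelling, HpaI digestion and capillary electrophoresis; bidirectional fitting versus DMSO.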

[3] = ATG_CMV_CIS: Attagene CIS-FACTORIAL HepG2 Assay for human CMV (Internal Marker) (AID 2282928); conditions: HepG2 CMV promoter reporter, transcription factor profiling; actives raise or lower the signal;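 also: endpoint acts as a background internal control marker rather than a target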
Summary of the method: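 HepG2 cells transiently transfected with multiple cis-regulated reporter units; 24 h compound exposure. Reporter mRNA quantified by RT-PCR, 6-FAM primer-extension labeling, HpaI digestion and capillary electrophoresis; bidirectional fitting against DMSO baseline.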

[4] = ATG_DR4_LXR_CIS: Attagene CIS-FACTORIAL HepG2 Assay for human Liver X Receptor (LXR), DR4 submotif (AID 2282929); conditions: HepG2 Attagene DR4 cis-reporter, mRNA transcription; actives raise or lower the signal
Summary of the method: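 Total RNA from 24 h-treated, MRTU-transfected HepG2 cells underwent reverse transcription, PCR, fluorescent primer extension and restriction digestion before capillary electrophoresis. Both increases and decreases in reporter signal were fitted against DMSO.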

[5] = ATG_AP_1_CIS: Attagene CIS-FACTORIAL HepG2 Assay for human Activator Protein 1 (AP-1) (AID 2282931); conditions: HepG2 Attagene cis-factorial AP-1 reporter mRNA; actives raise or lower the signal
Summary of the method: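 HepG2, transient cis-reporter transfection; 24 h; readout RT-PCR/CE fluorescence; DMSO baseline, gain and loss fitted.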

[6] = ATG_AP_2_CIS: Attagene CIS-FACTORIAL HepG2 Assay for human Activator Protein 2 (AP-2) (AID 2282932); conditions: HepG2 AP-2 cis-reporter, Attagene transcription factor profiling; actives raise or lower the signal
Summary of the method: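 HepG2 cells transiently transfected with cis-element reporter units and exposed for 24 h. Reporter mRNA measured by RT-PCR, FAM labelling, HpaI digestion and capillary electrophoresis. Changes in either direction fitted relative to DMSO.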

[7] = ATG_BRE_CIS: Attagene CIS-FACTORIAL HepG2 Assay for human Bone Morphogenetic Protein (BMP) Response Element (BRE) (AID 2282933); conditions: HepG2 BMP response element reporter, Attagene transcription factor profiling; actives raise or lower the signal
Summary of the method: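 Fluorescence-labelled reporter cDNA fragments, separated by capillary electrophoresis, gave the signal for this component of a 52-readout multiplex. HepG2 cells were transfected, exposed to chemicals for 24 h, and compared with DMSO using bidirectional fitting.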

[8] = biological target: Transcription factor E2F1 (Homo sapiens) (UniProt Q01094); test: ATG_E2F_CIS: Attagene CIS-FACTORIAL HepG2 Assay for human E2F Transcription Factor 1 (AID 2282935); conditions: HepG2 Attagene cis-reporter, E2F reporter RNA transcripts; actives raise or lower the signal
Summary of the method: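 Endogenous E2F1 activity read through cis-promoter reporter units transfected into HepG2. After 24 h compound treatment, reporter mRNA measured by RT-PCR, HpaI digestion and capillary electrophoresis. Bidirectional fit versus DMSO.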

[9] = biological target: Retinoic acid receptor alpha (Homo sapiens) (UniProt P10276); test: ATG_DR5_RAR_CIS: Attagene CIS-FACTORIAL HepG2 Assay for human Retinoic Acid Receptor Alpha (RARE), DR5 submotif (AID 2282934); conditions: HepG2 Attagene cis-factorial RARE DR5 reporter, mRNA; actives raise or lower the signal;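 also: reporter responds to endogenous RAR alpha beta and gamma in HepG2 not RARA alone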
Summary of the method: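 HepG2 cells transiently transfected with multiplexed reporter units; DR5 cis-element drives reporter through endogenous transcription factors. After 24 h dosing, reporter mRNA quantified by RT-PCR, fluorescent labeling, HpaI digestion and capillary electrophoresis; bidirectional fitting versus DMSO.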

Measured: AC50

CCAAT/enhancer-binding protein beta (Homo sapiens), sequence (P17676 whole entry, looked up): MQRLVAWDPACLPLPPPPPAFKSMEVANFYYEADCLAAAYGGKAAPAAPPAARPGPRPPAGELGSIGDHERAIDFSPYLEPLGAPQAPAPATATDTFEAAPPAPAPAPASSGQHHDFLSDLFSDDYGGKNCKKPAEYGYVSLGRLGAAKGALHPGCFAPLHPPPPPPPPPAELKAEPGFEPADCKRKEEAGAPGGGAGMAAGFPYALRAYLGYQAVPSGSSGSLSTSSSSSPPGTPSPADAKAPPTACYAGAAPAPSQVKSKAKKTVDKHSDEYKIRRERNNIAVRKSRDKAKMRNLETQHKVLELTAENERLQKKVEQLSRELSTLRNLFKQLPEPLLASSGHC
Transcription factor E2F1 (Homo sapiens), sequence (Q01094 whole entry, looked up): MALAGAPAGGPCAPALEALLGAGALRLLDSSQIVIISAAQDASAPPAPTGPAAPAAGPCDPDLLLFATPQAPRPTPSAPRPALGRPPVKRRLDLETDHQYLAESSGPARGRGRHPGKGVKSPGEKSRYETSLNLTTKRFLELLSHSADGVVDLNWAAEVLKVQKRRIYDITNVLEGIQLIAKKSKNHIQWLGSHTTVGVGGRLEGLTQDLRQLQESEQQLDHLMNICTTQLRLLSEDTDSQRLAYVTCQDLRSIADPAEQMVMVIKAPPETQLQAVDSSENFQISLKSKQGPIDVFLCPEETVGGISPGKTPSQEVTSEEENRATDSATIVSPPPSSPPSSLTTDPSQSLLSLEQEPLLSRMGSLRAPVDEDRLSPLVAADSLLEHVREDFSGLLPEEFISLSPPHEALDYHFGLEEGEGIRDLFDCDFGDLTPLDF
Retinoic acid receptor alpha (Homo sapiens), sequence (P10276 whole entry, looked up): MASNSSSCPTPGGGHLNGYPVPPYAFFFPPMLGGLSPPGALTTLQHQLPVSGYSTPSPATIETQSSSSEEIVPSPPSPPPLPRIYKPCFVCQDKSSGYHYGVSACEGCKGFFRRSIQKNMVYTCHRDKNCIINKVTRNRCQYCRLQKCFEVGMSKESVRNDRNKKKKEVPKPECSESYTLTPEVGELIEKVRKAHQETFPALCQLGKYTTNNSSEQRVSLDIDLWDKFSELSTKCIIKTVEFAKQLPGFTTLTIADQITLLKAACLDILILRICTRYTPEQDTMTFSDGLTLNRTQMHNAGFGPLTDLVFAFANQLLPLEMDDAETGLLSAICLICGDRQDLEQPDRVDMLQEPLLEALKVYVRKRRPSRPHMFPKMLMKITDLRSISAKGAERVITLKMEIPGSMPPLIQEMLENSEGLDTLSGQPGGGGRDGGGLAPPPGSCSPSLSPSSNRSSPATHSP

CCCC[C@H]1CN(CC2CCOCC2)C(=O)OC12CCN(C1(C)CCN(C(=O)c3c(C)ncnc3C)CC1)CC2
not listed: [9]
inactive: all other assays above

Cc1cc(SC2=C(O)C[C@@](CCc3ccc(N)cc3)(C(C)C)OC2=O)c(C(C)(C)C)cc1CO
not listed: [9]
inactive: all other assays above

C=CCCCCCCCCCCCC
active: [3] 100 µM | [4] 177 µM
not listed: [9]
inactive: all other assays above

CCCCC(CC)COC(=O)CCCCCCCC(=O)OCC(CC)CCCC (stereo not drawn)
not listed: [9]
inactive: all other assays above

c1ccc2occc2c1
not listed: [9]
inactive: all other assays above

CCC(C)N(C)C(=O)c1cc2ccccc2c(-c2ccccc2Cl)n1 (stereo not drawn)
active: [3] 46 µM | [4] 31.8 µM | [5] 84.8 µM | [7] 97.4 µM
inactive: [1] | [2] | [6] | [8]

CCc1cc(C2=C(C(=O)O)N(c3ccccc3C(F)(F)F)S(=O)(=O)c3ccccc32)cc2c1OCO2
active: [5] 38.6 µM
not listed: [9]
inactive: all other assays above

CS(=O)(=O)c1ccc([C@@H](C[C@H]2CCC(=O)C2)C(=O)Nc2cnccn2)cc1Cl
not listed: [9]
inactive: all other assays above

Cc1cn([C@H]2C=C[C@@H](CO)O2)c(=O)[nH]c1=O
not listed: [9]
inactive: all other assays above

O=C(N[C@@H](c1ccccc1)[C@@H]1CCCCN1)c1cccc(C(F)(F)F)c1Cl
inactive: [2] | [4] | [7] | [8]
active: [1] 25.4 µM | [3] 12.1 µM | [5] 9.01 µM | [6] 33 µM | [9] 20.9 µM

CN(C)CCCN(C)CCCN(C)C
active: [4] 24.5 µM
not listed: [9]
inactive: all other assays above

CC(=O)OCC(COC(C)=O)OC(C)=O
not listed: [9]
inactive: all other assays above

CC(=O)CC(c1ccccc1)c1c(O)c2ccccc2oc1=O (stereo not drawn)
not listed: [9]
inactive: all other assays above

O=C1c2c(O)cccc2Cc2cccc(O)c21
not listed: [9]
inactive: all other assays above

CO[C@@H]1COCC[C@@H]1N[C@@H]1CC[C@@](C(=O)N2CCc3ncc(C(F)(F)F)cc3C2)(C(C)C)C1
not listed: [9]
inactive: all other assays above

NCCOCCOCCN
not listed: [9]
inactive: all other assays above

O=C1NC(=O)C(c2ccccc2)(c2ccccc2)N1
not listed: [9]
inactive: all other assays above

CCCCCCCCCCCCCCCCO
active: [9] 100 µM
inactive: all other assays above

CCCCCCCCCC[N+](C)(C)[O-]
not listed: [9]
inactive: all other assays above

OCC(CO)n1cnc(-c2ccc(F)cc2)c1-c1ccnc(Oc2ccccc2)n1
not listed: [9]
inactive: all other assays above

CC(=O)S[C@H](C(=O)N[C@H]1Cc2ccccc2[C@H]2CCC[C@@H](C(=O)O)N2C1=O)C(C)C
not listed: [9]
inactive: all other assays above

CCCCCCC(CCCCCCCCCCC(=O)OCC(COC(C)=O)OC(C)=O)OC(C)=O (stereo not drawn)
active: [3] 35.6 µM
not listed: [9]
inactive: all other assays above

O=C(O)c1cccnc1
not listed: [4] | [9]
inactive: all other assays above

COC(=O)CCC(=O)OC
not listed: [9]
inactive: all other assays above
